For 59 compounds, inhibition results are on record in PubChem BioAssay AID2521 (Sanford-Burnham Center for Chemical Genomics, 2010).

In general, inhibition refers to the relative decrease from the control value, in per cent.

Screen size: about 330,000 compounds; about 1,100 (0.33%) were called active. The list comes from a sample in which actives are over-represented; it also holds similar structures and randomly drawn compounds. A number with no mark means an inactive call.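 How the source made its calls: active means inhibition above about 40% at 20 µM (limit read from the data); inactive means the rest.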

Sequence of Apelin receptor (Homo sapiens) (P35414 whole entry, looked up): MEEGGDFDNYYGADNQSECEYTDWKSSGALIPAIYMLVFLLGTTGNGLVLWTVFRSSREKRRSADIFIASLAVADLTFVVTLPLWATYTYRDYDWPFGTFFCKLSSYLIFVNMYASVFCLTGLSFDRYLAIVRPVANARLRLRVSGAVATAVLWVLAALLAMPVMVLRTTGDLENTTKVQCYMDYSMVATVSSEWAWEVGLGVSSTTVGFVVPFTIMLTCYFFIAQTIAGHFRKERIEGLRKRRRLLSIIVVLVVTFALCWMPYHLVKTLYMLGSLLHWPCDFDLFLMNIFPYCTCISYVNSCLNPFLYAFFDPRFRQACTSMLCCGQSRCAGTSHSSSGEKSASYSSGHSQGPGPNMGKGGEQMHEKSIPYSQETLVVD

The assay addresses Apelin receptor (Homo sapiens) (UniProt P35414). Description: blockade of apelin-induced APJ beta-arrestin recruitment – CHO-K1 cells, beta-arrestin complementation, luminescence, primary screen (AID 2521).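 Further: cells challenged with 10 nM apelin-13 agonist together with compound; plate controls were apelin-13 plus DMSO wells for no effect and DMSO wells lacking apelin-13 for full effect.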 Conditions: at 20 µM, stronger effect = higher value. (Recruitment of arrestin is a read-out of receptor activation apart from second messengers.)
With `CC(CN1CCOCC1)OC(=O)c1ccc(C(C)(C)C)cc1` (centres undefined), the inhibition is 77% (active).

`Oc1ccc(N=Nc2nccs2)c(O)c1`: the inhibition is 47.6% (active).

On to `CNC(=O)c1sc(NCc2ccccc2OC)nc1C`, for which the inhibition was -1.64%. As for `COc1ccc(NC(=O)CCCC(=O)c2ccccc2)cc1`, the inhibition is -8.49%.

`O=C(NC1CCCCC1)C1CCC(CNS(=O)(=O)c2ccccc2)CC1` (centres undefined): the inhibition is -0.098%.

For the compound `O=C(COC(=O)CCc1nc2ccccc2c(=O)[nH]1)Nc1ccc(N2CCOCC2)cc1`, the inhibition was 5.92%. Regarding `O=C(Nc1cc(=O)[nH]c2ncnn12)c1ccccc1Cl`, the inhibition is 2.3%. For `Cc1ccc(NC(=S)N(CCCN2CCCC2)Cc2cccn2Cc2ccc(Cl)cc2)cc1`, the inhibition was -11.3%. Regarding `O=C(c1ccccc1Cl)N(Cc1ccccc1F)N1C(=O)CCCC1=O`, the inhibition was -12.8%. In the case of `CC(C)c1ccc(NS(=O)(=O)c2cn(C)c(=O)n(C)c2=O)cc1` it was 7.41%; in that of `c1ccc2cc(CCCc3cc4ccccc4cn3)ncc2c1`, 9.5%; in that of `CCOC(=O)c1cnc2nc(SCc3ccccc3Cl)[nH]n2c1=O`, -11.5%. The value for `COc1ccc(NC(C)=O)cc1NC(=O)CN1CCN(C2c3ccccc3-c3ccccc32)CC1` was -6.9%.

Turning to `COc1ccc(-n2nc(C(=O)NCC(=O)N3CCC(C(N)=O)CC3)c3ccccc3c2=O)cc1OC`, the inhibition was -0.314%. The value for `Cc1ccc(S(=O)(=O)N2CCN(CC(=O)N/N=C/c3cc([N+](=O)[O-])ccc3Cl)CC2)cc1` was -9.95%.

Regarding `CCCn1nc2cc(C(=O)NCc3ccccc3)ccc2c1OCC`, the inhibition was -8.45%.

On to `O=c1ccc2c(-c3ccccc3S(=O)(=O)O)c3ccc(O)c(O)c3oc-2c1O`, for which the inhibition was 49.3% (active). In the case of `NC(=O)NC(=O)C(OC(=O)CCNS(=O)(=O)c1ccccc1)c1ccccc1` (centres undefined), the inhibition is 12.8%.

As to `COc1ccc(CCC(=O)c2ccc(OC)cc2)cc1`, the inhibition is -11.9%. In the case of `O=C(c1ccc(Cl)s1)N(Cc1nnc(-c2ccccc2Cl)o1)C1CC1` it was -57.5%. The value for `O=C(NC(=S)Nc1ccc(Cl)c(C(=O)O)c1)c1cncc(Br)c1` was 35.2%. In the case of `C[C@H](NC(=O)c1nc[nH]c1C(=O)NCC(=O)OC(C)(C)C)C(=O)OCc1ccccc1` it was -0.246%; in that of `COc1cccc(NC(C)=[N+](C)CCNS(=O)(=O)c2ccc(Cl)cc2)c1`, 13.5%.

As for `C=CCOc1ccc(/C=C/C(=O)OCC(=O)NC2CCCCCC2)cc1`, the inhibition is -9.63%. Take `CCOC(=O)[C@H]1CCC[C@@H](NS(=O)(=O)c2ccc(NC(C)=O)cc2)C1`: the inhibition was 6.91%.

In the case of `CS(=O)(=O)N1CCc2cc(C(=O)Nc3ccccc3)ccc21`, the inhibition was 6.74%. In the case of `Cc1cc(C(=O)CC#N)c(C)n1-c1c(C)n(C)n(-c2ccccc2)c1=O` it was 9.25%; in that of `CCc1ccc2c(c1)C1(NN=C(c3ccccc3)S1)C(=O)N2` (centres undefined), 43.3% (active).

Turning to `Cc1cccc(NC(=O)c2sc3nc(N4CCOCC4)c4c(c3c2N)CCCC4)c1`, the inhibition was 0.268%.

`CCO[C@H]1OC(C(=O)O)=C[C@@H](C2CCCCC2)[C@@H]1CCCO`: the inhibition was -6.59%. As for `CN(C)S(=O)(=O)c1cccc(NC(=S)N/N=C/C(=O)c2ccccc2)c1`, the inhibition was 41.5% (active). Take `Cc1cc(/C=N/Nc2ccc([N+](=O)[O-])cn2)c(C)n1-c1cccc(C(=O)O)c1`: the inhibition is 42.4% (active). In the case of `O=[N+]([O-])c1cc(S(=O)(=O)CCCN2CCOCC2)ccc1F` it was -24.6%; in that of `COc1cc2c(cc1OC)C(C)N(S(=O)(=O)c1cnc(Cl)c(Cl)c1)CC2` (centres undefined), -23.5%. On to `CC(OC(=O)CN1C(=O)c2ccccc2C1=O)C(=O)c1ccccc1` (centres undefined), for which the inhibition is 23%. For `CC(C)(C)c1cc(C(=O)NN)n(Cc2ccc(Cl)cc2Cl)n1`, the inhibition is -15%. The value for `Cc1csc(NC(=O)CSc2nnc(-c3cccnc3)o2)n1` was 14.2%. The value for `Cc1cccc(N(C(=O)c2ccc(CN3CCOCC3)o2)C(C(=O)NC2CCCCC2)c2ccc(F)cc2)c1` (centres undefined) was 0.911%; that for `Cc1cc(C(F)F)n2nc(C(=O)Nc3ccc(S(=O)(=O)NC45CC6CC(CC(C6)C4)C5)cc3)nc2n1` was 10.3%; that for `Cc1nc2nc(CSc3nc4ccccc4s3)cc(=O)n2[nH]1` was -6.29%. The value for `CN1CCN(/N=C2/C(=O)Nc3ccc([N+](=O)[O-])cc32)CC1` was 2.6%. In the case of `Cc1nc2cc(NCc3cccs3)ccc2n1C`, the inhibition was 1.26%. The value for `COC(=O)c1ccc(NCC(=O)c2ccccc2)cc1` was 72.4% (active); that for `CC(CN1CCOCC1)OC(=O)c1ccc(Cl)cc1Cl` (centres undefined) was -5.38%. The value for `C=C(C)C(=O)O[C@H]1C/C(C)=C\C(=O)/C=C(\C)[C@H](O)[C@@H]2OC(=O)C(=C)[C@@H]21` was 13.2%; that for `CCCc1nc2c(C)cc(-c3nc4ccccc4n3C)cc2n1Cc1ccc(-c2ccccc2C(=O)O)cc1` was 9.96%; that for `Cc1ccc(C(=O)N(CN2CCCC2=O)c2ccc(F)cc2)cc1` was -13.9%. In the case of `Cc1ccc(NC(=O)C2CC2c2ccccc2)cc1` (centres undefined), the inhibition is 0.756%.

On to `CCCNc1ncnc2sc(C)c(C)c12`, for which the inhibition was 19.7%. `CC(Oc1ccccc1F)C(=O)NN` (centres undefined): the inhibition was -7.83%. As to `COc1cc2ccccc2cc1C(=O)Nc1nc(C)c(C(C)=O)s1`, the inhibition was 1.17%. In the case of `C=CCn1c(N)c(C(=O)OCC(C)C)c2nc3ccccc3nc21` it was 74.2% (active). The value for `CCOC(=O)CN1C(=O)C(=O)c2cc(C)ccc21` was -0.658%.

In the case of `CC(Oc1ccc(F)cc1)C(=O)Nc1cc(S(=O)(=O)N2CCOCC2)ccc1N1CCN(C)CC1` (centres undefined), the inhibition is 11.7%. In the case of `O=C(N=C1SC2CS(=O)(=O)CC2N1c1ccccc1)c1ccccc1` (centres undefined) it was -0.987%.

For the compound `CCc1nc2cccnc2n1-c1ccc(C(=O)O)cc1`, the inhibition is 1.09%. With `O=[N+]([O-])c1c(NCCO)cc(Sc2nc3ccccc3s2)c2nonc12`, the inhibition is 95.4% (active). `CN1/C(=c2/s/c(=C3/C(=O)N(c4ccccc4)NC3=Nc3ccccc3)n(C)c2=O)C(C)(C)c2ccccc21`: the inhibition was 40.6% (active).

For `COC(=O)c1ccccc1NC(=O)C1CCN(C(=O)N2CCOc3ccccc32)CC1`, the inhibition was 4.33%.
